According to PubChem BioAssay (NCI):
Compounds without any hit were thinned out: in the full panel of roughly 83,000, 20% have a hit.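 Results are percent growth after 48 hours of single-concentration exposure. 100 means growth as in untreated cells, lower positive values show inhibition; negative values down to -100 show cell death.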 A number with no mark means an inactive call. Calls of active or inactive are those of the source. Rule for the calls: active = growth percent below 10; inactive = the rest.

tested on: MDA-MB-468 breast; experiment: NCI-60 one-dose screen, 48 h (100 = growth as untreated, 0 = no growth, -100 = all killed); conditions: 10 µM unless noted

Compound | growth
CC(=O)c1cc(O)ccc1O | 98.3%
CCCCCCCCCCCCC1C/C=C\CCCC(=O)O1 (stereo not drawn) | 127%
O=C(Nc1cccc(N=Cc2c(O)ccc3ccccc23)c1)c1ccccc1 | 98.9%
O=C1c2c[n+](Cc3ccccc3)ccc2-c2nc3ccccc3c3ccnc1c23 | -59.2% (active)
CC(=O)Nc1ccc(OC(=O)c2ccccc2O)cc1 | 117%
CCN(CC)CCCOc1cccc2c1C(=O)c1cccc(OCCCN(CC)CC)c1C2=O | 35.5%
N=C(N)c1ccc(-c2ccc(-c3ccco3)o2)cc1F | -57.4% (active)
O=C(/C=C/c1ccccc1)c1ccc2ccccc2c1 | 47.8%
O=[N+]([O-])c1ccc(OCCO)cc1 | 120%
CCCCCCCCSC1=CC(=O)C(OC)=C(OC)C1=O | -75% (active)
Cc1c(C(N)=O)sc2ncn(Cc3ccccc3)c(=O)c12 | 99%
COc1ccc(C(=S)N2CCN(c3ccc(Cl)cc3)CC2)cc1 | 102%
Nc1cc(Cl)c(S(N)(=O)=O)cc1S(N)(=O)=O | 99.3%
COC(=O)c1ccc2c(c1)c1c(C)c3cnccc3c(C)c1n2C | -38% (active)
C#CCNC(=O)c1cccc2c1cc(C)n2-c1nc2c(c(NCc3ccccc3)n1)CCCC2 | -50.9% (active)
Nc1ncnc2c1CN(Cc1ccccc1)CC2 | 112%
Cc1cc(=O)c2cc3nc(-c4cccnc4)oc3c(Br)c2o1 | 96.4%
Nc1c(Cl)cccc1[N+](=O)[O-] | 115%
